This note sets out measurements from PubChem BioAssay (Tox21).

Results filed as inconclusive are left out. Active and inactive are the calls of the source. Unless noted, the call rests on the fitted dose curve.

Assay [1] can be described thus: Nuclear factor erythroid 2-related factor 2/antioxidant responsive element (Nrf2/ARE) small molecule agonists: qHTS cell viability counter screen in human keratinocytes (AID 1919968; active means well fitted curve in the direction sought with a large enough effect in the repeat runs; an effect the other way counts as inactive or inconclusive; further: nearly all actives have a fitted effect of over 55% in size). The method in brief: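 Viability counter-screen: KeratinoSens reporter cells, DMSO-delivered compounds, 23 h at 37 C, CellTiter-Fluor fluorescence.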
(In general: In qHTS, concentration-response curves come from the screen itself.)

Assay [2] is described as follows: Nuclear factor erythroid 2-related factor 2/antioxidant responsive element (Nrf2/ARE) small molecule agonists: luciferase reporter gene qHTS assay in human keratinocytes (AID 1919969). Further: nearly all actives have a fitted effect of over 35% in size. Further: potency means the concentration at half of the fitted maximal effect. For orientation: A reporter such as luciferase makes a cellular process visible.
For assay [3], the target named is Gonadotropin-releasing hormone receptor (Homo sapiens) (UniProt P30968). Description: Human gonadotropin-releasing hormone receptor (GnRHR) small molecule agonists, calcium flux assay in GnRHR-HEK293 cells (AID 1920063). Further: nearly all actives have a fitted effect of over 35% in size. The method in brief: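 Tox21-format agonist screen using human GnRHR-expressing HEK293 cells and a fluorescent calcium dye; kinetic 3-min fluorescence reading after compound addition, 15-point concentration series run in triplicate.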
A general note: A change in cytosolic calcium serves as a functional read-out for many receptors and channels.

The target in assay [4] is KiSS-1 receptor (Homo sapiens) (UniProt Q969F8). Description: Human kisspeptin (KISS1R) small molecule agonists, calcium flux assay in KISS1R-HEK293 cells (AID 1920064; active means well fitted curve in the direction sought with a large enough effect in the repeat runs; an effect the other way counts as inactive or inconclusive). The method in brief:
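Intracellular calcium mobilization in KISS1R-HEK293 cells was recorded by fluorescence (Ex/Em 480/540) for 3 min following compound addition to cells pre-loaded 1 h with calcium dye.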

A short description of assay [5]: G protein-coupled receptor (GPCR) small molecule agonists, calcium flux assay: HEK293 wild type cell line counter screen (AID 1920065). The procedure, abridged:
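In this agonist-mode screen, ATP is the positive control and DMSO the vehicle. Cells grow 18 h before a 1 h dye incubation at 37 C; signal is taken at Ex/Em 480/540 over 3 min.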

A short description of assay [6]: p53 small molecule agonists, cell-based qHTS assay with human liver microsomes (AID 1963577). The procedure, abridged: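 Cells carrying a p53-responsive bla reporter were rested 5 h (37 C, 5% CO2) before compound transfer. Human liver microsomes plus NADPH, 0.5 mg/mL final apiece, supplied metabolism during the 16 h 37 C exposure.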
Assay [7] can be described thus: p53 small molecule agonists, cell-based qHTS assay with rat liver microsomes (AID 1963578). The procedure, abridged:
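Fluorescence from a beta-lactamase reporter under a p53 response element was measured after cells had been incubated 16 h at 37 C with test compound and rat liver microsomes plus NADPH (0.5 mg/mL final each).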

Assay [8] in a line: p53 small molecule agonists, cell-based qHTS assay with human liver microsomes: qHTS cell viability counter screen (AID 1963579). Further: nearly all actives have a fitted effect of over 45% in size. The procedure, abridged:
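Seed p53RE-bla cells at 4,000 per well; incubate 5 h at 37 C; add compound, human liver microsomes and NADPH; incubate 16 h at 37 C; add CellTiter-Glo; after 30 min at room temperature, read luminescence.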

The nature of assay [9]: p53 small molecule agonists, cell-based qHTS assay with rat liver microsomes: qHTS cell viability counter screen (AID 1963580). Further: nearly all actives have a fitted effect of over 45% in size. The method in brief: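 p53RE-bla HCT-116 cells were exposed 16 h at 37 C to compounds with rat liver microsomes (0.5 mg/mL) and NADPH (0.5 mg/mL). Viability was measured in the same wells as ATP content by CellTiter-Glo luminescence.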
A short description of assay [10]: p53 small molecule agonists, cell-based qHTS assay: qHTS cell viability counter screen (AID 1963581). Further: nearly all actives have a fitted effect of over 45% in size. The procedure, abridged:
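Compounds are pinned onto HCT-116 p53RE-bla cells and left 16 h at 37 C. Following the reporter FRET read, ATP is quantified by CellTiter-Glo luminescence after 30 min at room temperature.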

A short description of assay [11]: p53 small molecule agonists, cell-based qHTS assay (AID 1963582; active means well fitted activation curve with a large enough effect in the signal ratio in the repeat runs, not every such curve was filed as active; the % refers to the signal ratio). The method in brief: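 Agonist activity was scored from beta-lactamase FRET fluorescence in p53RE-bla cells treated 16 h at 37 C with compounds in DMSO, substrate incubation being 2 h at room temperature.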
For assay [12], the target named is 5-hydroxytryptamine receptor 2A (Homo sapiens) (UniProt P28223). The assay can be described thus: 5-hydroxytryptamine receptor 2A (HTR2A) small molecule agonists, cell-based qHTS assay (AID 1963587). Further: nearly all actives have a fitted effect of over 30% in size. Further: potency means the concentration at half of the fitted maximal effect. The method in brief: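 CHO cells stably expressing human HTR2A, plated 18 h, loaded with calcium dye 1 h at 37 C. Agonist mode: compounds added and intracellular calcium fluorescence recorded kinetically for 2 min at 1 sec intervals.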

In assay [13] the target is Muscarinic acetylcholine receptor M1 (Homo sapiens) (UniProt P11229). Description: Cholinergic receptor muscarinic 1 (CHRM1) small molecule antagonists, cell-based qHTS assay (AID 1963588). Further: nearly all actives have a fitted effect of over 40% in size. The procedure, abridged: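 CHRM1-CHO calcium-flux assay, antagonist mode. Cells were seeded 18 h, dye-loaded 1 h at 37 C and given compound for 5 min at RT, then acetylcholine was added at 50nM. FDSS fluorescence was read 3 min; 15 concentrations, three runs.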

Assay [14] has the same target. The assay can be described thus: Cholinergic receptor muscarinic 1 (CHRM1) small molecule agonists, cell-based qHTS assay (AID 1963589). Further: nearly all actives have a fitted effect of over 35% in size. The method in brief:
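Stable CHRM1-CHO cells (human receptor) were incubated 18 h, dye-loaded for 1 h at 37 C and exposed to test compounds for agonist activity, with calcium-dependent fluorescence followed kinetically.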

Assay [15] can be described thus: cAMP Responsive Elements (CRE) small molecule agonists, cell-based qHTS assay (AID 1963590). The procedure, abridged: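 FRET-based beta-lactamase readout (LiveBLAzer B/G, 2 h RT) quantified CRE activation in HEK 293T CRE-bla cells after 3 h treatment with DMSO-dissolved compounds.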
A short description of assay [16]: cAMP Responsive Elements (CRE) small molecule antagonists, cell-based qHTS assay (AID 1963591; active means well fitted inhibition curve with a large enough effect in the signal ratio in the repeat runs, not every such curve was filed as active; the % refers to the signal ratio). The procedure, abridged:
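qHTS in CRE-bla HEK 293T cells: compound in DMSO, then 0.25 uM NKH477 (final), 3 h at 37 °C/5% CO2; beta-lactamase FRET read-out after 2 h substrate incubation.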

Assay [17] deals with Beta-2 adrenergic receptor (Homo sapiens) (UniProt P07550). The assay can be described thus: Adrenergic beta2 receptor (ADRB2) small molecule antagonists, cell-based qHTS assay (AID 1963592). Further: series mostly up to about 92 µM; nearly all actives have a fitted effect of over 50% in size. The method in brief: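 Cells (CHO, stable ADRB2 overexpression) incubated 18-20hr at 37C; compounds added from DMSO; agonist mix (1nM isoproterenol, 100uM IBMX, 25uM Ro-20-1724) added; 0.5hr RT; d2-cAMP and anti-cAMP-cryptate added; 1hr RT; 665/615 nm read.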

The target is the same in assay [18]. Description: Adrenergic beta2 receptor (ADRB2) small molecule agonists, cell-based qHTS assay (AID 1963593).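 Further: CHO cells stably overexpressing human ADRB2.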 The method in brief:
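CHO cells stably over-expressing ADRB2 were plated overnight at 37C, then dosed with compounds plus a stimulation mix containing 100uM IBMX and 25uM Ro-20-1724 for 0.5hr at room temperature. cAMP was measured by HTRF competition, 1hr.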

Assay [19] concerns the target D(2) dopamine receptor (Homo sapiens) (UniProt P14416). Description: Dopamine D2 receptor (DRD2) small molecule agonists, cell-based qHTS assay (AID 1963594). Further: nearly all actives have a fitted effect of over 35% in size. The method in brief: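 HEK293 cells stably expressing human DRD2, pre-treated with PDE inhibitor Ro20-1724 (0.1 mM final) and compound 10 min at room temperature, then stimulated with NKH477 (200nM […]) for 30 min. cAMP read by HTRF (665/620 nm).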

Assay [20] shares this target. Description: Dopamine D2 receptor (DRD2) small molecule antagonists, cell-based qHTS assay (AID 1963595; active means well fitted inhibition curve with a large enough effect in the signal ratio in the repeat runs, with a control signal flat; the % refers to the signal ratio). The method in brief:
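Stable D2 receptor HEK293 line, 24 h after seeding. Compound preincubated 10 min, then quinpirole (12 nM) with forskolin analogue NKH477 (200 nM), 30 min, room temperature. Detection by time-resolved FRET of cAMP.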

Chain of Beta-2 adrenergic receptor (Homo sapiens) (P07550 whole entry, looked up): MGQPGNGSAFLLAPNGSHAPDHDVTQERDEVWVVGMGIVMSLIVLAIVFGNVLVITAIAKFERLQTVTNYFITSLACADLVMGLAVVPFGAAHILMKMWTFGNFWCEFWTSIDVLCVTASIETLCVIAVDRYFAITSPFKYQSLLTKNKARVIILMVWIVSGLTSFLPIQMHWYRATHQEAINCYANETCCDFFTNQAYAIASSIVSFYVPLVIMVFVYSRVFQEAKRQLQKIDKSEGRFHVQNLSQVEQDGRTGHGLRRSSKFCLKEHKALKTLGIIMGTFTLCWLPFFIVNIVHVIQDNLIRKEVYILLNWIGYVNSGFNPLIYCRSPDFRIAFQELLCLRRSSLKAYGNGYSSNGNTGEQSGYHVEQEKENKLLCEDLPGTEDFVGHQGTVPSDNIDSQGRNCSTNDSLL
Chain of 5-hydroxytryptamine receptor 2A (Homo sapiens) (P28223 whole entry, looked up): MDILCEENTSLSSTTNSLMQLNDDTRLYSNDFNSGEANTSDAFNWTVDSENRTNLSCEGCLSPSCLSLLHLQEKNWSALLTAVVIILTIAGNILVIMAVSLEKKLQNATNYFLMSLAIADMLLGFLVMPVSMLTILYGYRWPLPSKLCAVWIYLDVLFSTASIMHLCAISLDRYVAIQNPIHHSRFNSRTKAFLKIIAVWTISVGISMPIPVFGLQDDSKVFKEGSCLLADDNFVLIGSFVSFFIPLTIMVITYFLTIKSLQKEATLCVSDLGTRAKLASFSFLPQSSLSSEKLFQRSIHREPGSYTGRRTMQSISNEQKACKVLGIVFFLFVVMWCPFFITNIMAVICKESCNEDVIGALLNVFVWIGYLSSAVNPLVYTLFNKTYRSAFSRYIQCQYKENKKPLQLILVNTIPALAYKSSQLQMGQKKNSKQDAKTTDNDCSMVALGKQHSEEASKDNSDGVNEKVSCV
Chain of D(2) dopamine receptor (Homo sapiens) (P14416 whole entry, looked up): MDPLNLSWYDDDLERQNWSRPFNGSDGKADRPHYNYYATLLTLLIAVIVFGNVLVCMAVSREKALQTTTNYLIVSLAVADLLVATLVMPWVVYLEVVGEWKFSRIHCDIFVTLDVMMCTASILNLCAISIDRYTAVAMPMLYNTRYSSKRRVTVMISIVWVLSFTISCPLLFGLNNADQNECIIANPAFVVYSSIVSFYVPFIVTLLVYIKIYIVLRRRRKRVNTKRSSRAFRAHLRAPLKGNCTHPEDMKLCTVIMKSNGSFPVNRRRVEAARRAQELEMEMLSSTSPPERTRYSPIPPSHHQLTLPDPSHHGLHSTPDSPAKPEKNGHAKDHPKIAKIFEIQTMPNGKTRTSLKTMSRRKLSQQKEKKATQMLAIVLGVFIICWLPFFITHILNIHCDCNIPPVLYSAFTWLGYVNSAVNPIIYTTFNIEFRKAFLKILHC
Chain of Gonadotropin-releasing hormone receptor (Homo sapiens) (P30968 whole entry, looked up): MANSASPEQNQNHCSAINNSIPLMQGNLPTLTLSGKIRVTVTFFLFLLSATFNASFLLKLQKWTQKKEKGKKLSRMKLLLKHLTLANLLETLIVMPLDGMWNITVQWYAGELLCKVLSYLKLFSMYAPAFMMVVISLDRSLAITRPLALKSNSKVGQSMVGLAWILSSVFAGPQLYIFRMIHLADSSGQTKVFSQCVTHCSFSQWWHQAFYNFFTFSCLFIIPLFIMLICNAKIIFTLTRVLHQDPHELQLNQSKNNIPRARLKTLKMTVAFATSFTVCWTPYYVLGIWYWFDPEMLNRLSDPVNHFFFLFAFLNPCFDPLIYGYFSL
Chain of KiSS-1 receptor (Homo sapiens) (Q969F8 whole entry, looked up): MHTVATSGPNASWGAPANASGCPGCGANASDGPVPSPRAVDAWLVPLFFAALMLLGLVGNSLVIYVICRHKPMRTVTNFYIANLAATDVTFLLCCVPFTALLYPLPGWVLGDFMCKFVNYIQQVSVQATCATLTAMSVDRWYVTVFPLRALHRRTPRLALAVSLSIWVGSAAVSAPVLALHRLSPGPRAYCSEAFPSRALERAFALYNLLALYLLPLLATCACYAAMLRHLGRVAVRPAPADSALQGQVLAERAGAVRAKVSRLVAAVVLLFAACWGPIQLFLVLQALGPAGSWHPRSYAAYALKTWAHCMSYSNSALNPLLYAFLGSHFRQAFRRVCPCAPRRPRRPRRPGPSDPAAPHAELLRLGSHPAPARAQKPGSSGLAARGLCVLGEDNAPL
Chain of Muscarinic acetylcholine receptor M1 (Homo sapiens) (P11229 whole entry, looked up): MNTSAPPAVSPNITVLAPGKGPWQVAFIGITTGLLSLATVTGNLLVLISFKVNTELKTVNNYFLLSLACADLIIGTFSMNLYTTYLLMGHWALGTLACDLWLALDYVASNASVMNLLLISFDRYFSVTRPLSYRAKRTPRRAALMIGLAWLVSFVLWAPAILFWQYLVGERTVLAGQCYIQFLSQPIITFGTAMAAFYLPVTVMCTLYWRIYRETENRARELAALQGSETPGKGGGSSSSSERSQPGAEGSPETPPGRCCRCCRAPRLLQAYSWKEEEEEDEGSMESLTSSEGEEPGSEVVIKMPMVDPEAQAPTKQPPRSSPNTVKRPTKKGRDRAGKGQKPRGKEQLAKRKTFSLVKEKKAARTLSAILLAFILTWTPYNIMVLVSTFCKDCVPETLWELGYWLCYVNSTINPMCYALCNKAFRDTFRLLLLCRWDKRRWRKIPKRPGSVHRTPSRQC

On to `CN(C)CCc1c[nH]c2ccc(C[C@H]3COC(=O)N3)cc12`, for which the Potency entry in [1], in assay [2], in [3], in assay [6], in assay [7] and in assay [8] was “inactive” each time. The Potency entry in [9], in assay [10], in [11], in [13], in assay [14] and in assay [15] was “inactive” throughout. The Potency result in assay [16], in assay [17], in [18], in assay [19] and in assay [20] was “inactive” throughout. In addition, the outcome in assay [4] and in assay [5] was inactive. Besides, in assay [12], the Potency was 8.49 µM (active).
On to `CCCCCCCCCCc1ccccc1`, for which the Potency result in assay [1], in assay [2], in [3], in assay [6], in assay [7] and in [8] was “inactive” each time. Moreover, the Potency entry in [9], in assay [10], in assay [11], in assay [13], in [14] and in assay [15] was “inactive” in each case. Further, the Potency entry in assay [16], in [17] and in [20] was “inactive” each time. For the same compound, the result in assay [4] and in assay [5] was inactive.
With `C(=C/c1ccccc1)/c1ccccc1`, the Potency entry in assay [1], in assay [2], in assay [3], in [6], in assay [7] and in assay [8] was “inactive” throughout. Besides, the Potency entry in assay [9], in [10], in assay [11], in [12], in assay [13] and in [14] was “inactive” throughout. Further, the Potency result in assay [15], in assay [16], in assay [17], in [18], in assay [19] and in [20] was “inactive” each time. The result in assay [4] and in [5] was inactive.
On to `CNc1c2c(nn1C)CCCC2`, for which the Potency entry in assay [1], in assay [2], in [3], in [6], in [7] and in [8] was “inactive” each time. The Potency entry in [9], in [10], in assay [11], in assay [14], in assay [15] and in [16] was “inactive” throughout. Besides, the Potency result in [17] and in [19] was “inactive” throughout. Also, the outcome in assay [4] and in [5] was inactive.
As for `CC(C)(C)c1cccc(O)c1`, the Potency result in assay [1], in assay [3], in assay [6], in assay [7], in assay [8] and in assay [9] was “inactive” each time. Further, the Potency result in assay [10], in assay [11], in [12], in assay [13], in assay [14] and in assay [15] was “inactive” in each case. In addition, the Potency result in assay [16], in [17], in assay [18], in assay [19] and in assay [20] was “inactive” each time. Besides, in assay [2], the Potency is 61.1 µM (active). Moreover, the outcome in assay [4] and in assay [5] was inactive.
In the case of `Cl[Si](Cl)(c1ccccc1)c1ccccc1`, the Potency result in assay [1], in assay [2], in [3], in assay [6], in assay [7] and in assay [8] was “inactive” each time. For the same compound, the Potency entry in assay [9], in assay [10], in assay [11], in [13], in [14] and in assay [16] was “inactive” throughout. Besides, the Potency entry in assay [17], in [19] and in assay [20] was “inactive” throughout. Moreover, the result in [4] and in [5] was inactive.
As to `O=C(c1ccco1)N1CCNCC1`, the Potency result in assay [1], in assay [2], in [3], in assay [6], in assay [7] and in assay [8] was “inactive” in each case. Moreover, the Potency result in [9], in assay [10], in assay [11], in [12], in assay [13] and in [14] was “inactive” in each case. Besides, the Potency entry in assay [15], in [16], in assay [17], in assay [18], in assay [19] and in [20] was “inactive” throughout. The outcome in assay [4] and in [5] was inactive.
